Screening results from PubChem.
PI5P4K alpha inh = PI5P4K alpha (human) kinase inhibition | P48426 | PI5P4Kalpha enzyme, ADP-Glo luminescence, 60 min; hits give low values | max response, % | 330,000 compounds, 1.2% hits | AID 652105; active = max response of -50% or lower; inconclusive = between -30% and -50%; inactive = -30% or higher; note: value at the top dose of about 77 µM
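Luminescence from ADP-Glo served as readout of PI5P4Kalpha activity in a qHTS format. Reaction: enzyme, substrate, compound, ATP at 5 microM final, 60 min at RT.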
APE1 inh = APE1 (human) endonuclease inhibition. 350,000 compounds, 0.35% hits. Potency, µM (titrated, usually from 65.8 µM), for the others: at the top dose activity change, negative = inhibition, most hits filed as inhibitors. recombinant APE1, TAMRA/BHQ-2 abasic DNA cleavage fluorescence;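 note: potency is the fitted concentration of half-maximal effect; plate controls were vehicle for no effect and reference inhibitor for full effect; nearly all actives have a fitted effect of over 55% in size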
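Substrate: short duplex with […] THF abasic site, 5'-TAMRA and 3'-BHQ-2, 50 nM final. APE1 at 0.75 nM, preincubated 15 min RT with compound. Fluorescence increase from first to third read measured activity.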
FEN1 inh = human FEN1 inhibition; Potency, µM (doses to about 114 µM), without a hit: top-dose activity change, negative = inhibition, hits mostly inhibitors; 390,000 compounds, 0.35% hits; P39748; Recombinant FEN1 flap cleavage, fluorescence, 15 min; note: potency is the fitted concentration of half-maximal effect; nearly all actives have a fitted effect of over 65% in size
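Reaction started by adding substrate (50 nM final) to 10 nM enzyme after 15 min room-temperature compound preincubation. Reads at 0 and 15 min, with data normalized and fitted to a four-parameter Hill equation.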
WRN helicase inh = blocks human WRN helicase | WRN helicase unwinding, fluorescent forked duplex, kinetic | Potency, µM (series often up to 114 µM), without a hit: at the highest dose activity change, negative = inhibition, actives largely listed as inhibitors | 360,000 compounds, 0.46% hits | Q14191; note: potency is the fitted concentration of half-maximal effect; nearly all actives have a fitted effect of over 55% in size
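Enzyme (20 nM final) and test compound sit together 15 min at room temperature before substrate addition. Substrate is a single-forked duplex oligonucleotide (100 nM) labelled with fluorophore and quencher, with 2 mM ATP; helicase unwinding raises red fluorescence, read kinetically.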
RECQ1 helicase = blocks DNA unwinding by human RECQ1; Potency, µM (highest dose often 57.3 µM), for inactives: at the highest dose activity, negative = inhibition, usual class: inhibitors; 240,000 compounds, 0.54% hits; P46063; AID 2549; RECQ1 DNA unwinding, red fluorescence kinetic read;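 note: potency is the fitted concentration of half-maximal effect; plate controls were vehicle for no effect and no enzyme for full effect; nearly all actives have a fitted effect of over 30% in size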
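50 nM RECQ1T1 preincubated 15 min with compound in Tris pH 8.0 buffer with MgCl2, DTT, Tween-20 and 2.5 ug/ml poly(dI-dC); started with 200 nM TAMRA/BHQ-2 forked duplex and 2 mM ATP. Unwinding read as fluorescence (525/598 nm), two reads 2 h apart.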
BLM inh = Bloom syndrome helicase (human) inhibition; recombinant BLM DNA unwinding, fluorescence dequenching; Potency, µM (top dose mostly 56.1 µM), inactives show at the highest dose activity change, negative = inhibition, most hits filed as inhibitors; 350,000 compounds, 0.2% hits; AID 2528;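 note: potency is the fitted concentration of half-maximal effect; plate controls were vehicle for no effect and no enzyme for full effect; nearly all actives have a fitted effect of over 35% in size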
Active calls of the source: *; i = inactive; u = inconclusive; x = no result shown; ! = not confirmed by another sample; [ ] = another dose, or the depositor's remark. Compounds with a hit are over-represented: about 1.5% of the library has one in this group of screens. Unless noted, calls come from the whole dose curve; as a rule, active = well fitted curve in the direction sought with a large enough effect; inconclusive = small, poorly fitted or top-dose-only effect, or another doubt; inactive = no such curve, though single readings can be large; an effect the other way counts as inactive or inconclusive. Unless noted, % is set by controls: 0 for no effect and ±100 for the full control effect.

SMILES | PI5P4K alpha inh | APE1 inh | FEN1 inh | WRN helicase inh | RECQ1 helicase | BLM inh
Cc1ccccc1NC(=O)Cn1c(=O)n(CCC(=O)NCc2ccc3c(c2)OCO3)c(=O)c2sccc21 | x | x | 18% | x | x | -16%
COC(=O)c1ccc2c(c1)C(C)(C)C(/C=C/c1ccc(OC)c(OC)c1OC)=[N+]2C | -20 | -6% | u | 50µM* | u | -18%
CC(=O)c1ccc(-c2cnc3c(NC=O)cc(-c4cnn(C)c4)cn23)cc1 | -57* | x | x | 1%[57.1 µM] | x | x
O=C(C[n+]1ccncc1)c1ccc(Br)cc1 | x | x | 0% | x | x | x
COc1ccc(C=C2c3ccccc3C(=O)c3ccccc32)cc1O | x | u | x | x | -16% | -13%
O=c1c(O)c(-c2ccc(O)c(O)c2)oc2c(OC[C@@H]3O[C@@H](O)[C@@H](O)[C@H](O)[C@H]3O)c(O)cc(O)c12 | x | 2.5µM* | x | x | -12% | 1%
O=c1[nH]c(=O)c2nnc(N/N=C/c3ccccc3F)nc2[nH]1 | -88* | -2% | -2% | -8% | -7% | -2%
COc1cccc(Nc2nc3ccccc3nc2NS(=O)(=O)c2cccs2)c1 | -2 | -4% | -5% | -34% | -9% | -6%
CCc1ccccc1NC(=O)CSc1ccsc1[N+](=O)[O-] | -57* | 9% | -10% | u | -2% | -22%
N#Cc1c(N2CCN(c3ccc(F)cc3)CC2)nc(N)c2c(N)nc3c(c12)CC(=O)N3C1CC1 | -50* | 2% | -11% | -13% | -4% | -18%
COCCNC(=O)/C(C#N)=C/c1ccccc1Br | -63* | 13% | -1% | 2% | i | -2%
COc1cccc(NC(=O)C2CCCN(c3nnc(-n4c(C)ccc4C)s3)C2)c1 (configuration not stated) | x | x | -6% | x | x | -5%
NC(=O)c1c(NC(=O)CN2C(=O)CCC2=O)sc2c1CCCCC2 | -11 | 3% | -2% | -6% | -6% | -4%
NC(CO)C(=O)NNCc1ccc(O)c(O)c1O (configuration not stated) | -54* | 0.45µM*! | 20µM* | -2%[11.6 µM] | -21% | -21%
O=C(c1ccc2c(c1)N(Cc1ccccc1F)C(=O)c1ccccc1S2=O)N1CCN(c2ccccc2)CC1 (configuration not stated) | x | x | 5% | x | x | -8%
O=C1NC(=S)N/C1=C/c1cccn1-c1ccc([N+](=O)[O-])cc1 | -55* | u | -19% | -7% | 28µM* | -18%
O=c1oc(-c2ccc(O)c(O)c2)cc2cc(O)cc(O)c12 | -66* | -18% | 35µM* | 50µM* | x | x
CCOC(=O)c1cc(C)n(CC2CCC(C(=O)Nc3ccc(OC)cc3)CC2)c1C (configuration not stated) | x | x | -1% | x | x | -1%
Cc1ccc(/C=C2\C(=N)N3N=C(CC(=O)N4CCCCC4)SC3=NC2=O)cc1 | -9 | 41% | -15% | -2%[11.6 µM] | x | -1%
CCCN(CCC)c1nn2c(=O)c(C(=O)NCc3cccc(OC)c3)cnc2s1 | x | x | -5% | x | x | 0%
COc1cc(/C=C2/C(=O)NN(c3ccccc3)C2=O)cc(Br)c1O | -55* | 9% | -22% | -13% | x | -4%
CCOC(=O)c1c(N2C(=O)Nc3ccccc3N2O)n[nH]c1-c1cccc(OC)c1 | -52* | -1% | -4% | 1% | -11% | -12%
O=C(O)c1ccc(NCCc2ccc(Cl)cc2)c([N+](=O)[O-])c1 | -56* | 2% | -4% | -5% | 10% | -1%
Cc1ccccc1N1C(S)=C(C#N)C(=O)NC1c1ccco1 (configuration not stated) | -53* | 14% | -18% | -8%[11.6 µM] | 25µM* | -27%
O=C(N/N=C/c1cccnc1)c1cc2c(ccc3ccccc32)o1 | -8 | -5% | u | -26% | -18% | 3%
SMILES | PI5P4K alpha inh | APE1 inh | FEN1 inh | WRN helicase inh | RECQ1 helicase | BLM inh
COc1ccc2c(c1)c(=O)oc1cc(OCC(=O)NC3CC3)ccc12 | -28 | u | -4% | -4% | i | -5%
CN=C1S/C(=C\c2ccc(O)c(Br)c2)C(=O)N1C | -79* | 41% | -23% | -1%[57.1 µM] | x | -2%
N#Cc1ccc(/C=C2\CCCCn3c2nc2cc(C(=O)O)ccc2c3=O)cc1 | -53* | 27% | -1% | 11% | x | -7%
CCCNC(=O)N1N=C(c2ccc(N)cc2)c2cc3c(cc2C1C)OCO3 (configuration not stated) | x | -2% | x | x | i | -1%
Oc1ccc(Cl)cc1C1C=C(c2ccc3c(c2)OCO3)NC(c2ccc(Cl)cc2)N1 (configuration not stated) | x | x | -18% | x | x | x
O=C(NNc1ccc(F)cc1F)c1cccs1 | x | x | -11% | x | x | x
